Most compounds without a hit are left out; they make up all but 17% or so of the library.
HT1080-NT tox – qHTS for induction of synthetic lethality in tumor cells producing 2HG: qHTS for the HT-1080-NT fibrosarcoma cell line; HT-1080-NT fibrosarcoma viability, CellTiter-Glo ATP luminescence, 48 h; Potency, µM (top dose mostly 46.1 µM), hits mostly cytotoxic; 360,000 tested, 1.6% active;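 further: NT is the 2HG producing partner of a matched IDH1 knockdown line; nearly all actives have a fitted effect of over 55% in size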
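Fibrosarcoma NT cells, 750 per well in 5% FBS RPMI, were exposed to compound for 48 hours. Viability: CellTiter-Glo luminescence.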
HepG2 viability – qHTS for Inhibitors of TGF-b: Cytotox Counterscreen | HepG2 CAGA-GFP viability, ATP luminescence, 18 h | Potency, µM (highest dose often 46.1 µM), usual class: cytotoxic | 410,000 tested, 0.76% active | AID 588856, 2011
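CellTiter-Glo luminescence gave cytotoxicity after 18 hours at 37 degrees C. The cells were HepG2 CAGA-GFP in 1% FBS DMEM, stimulated with 500 pg/mL TGF-beta after compound addition. %Activity was normalised to no-cell wells (complete cell-killing) and DMSO (no toxicity), and curves were fitted and classified.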
TDP1 cell CPT – qHTS for Inhibitors of human tyrosyl-DNA phosphodiesterase 1 (TDP1): qHTS in cells in presence of CPT; chicken DT40 Tdp1-/-;hTDP1 cells + 20 nM CPT, ATP luminescence, 48 h; Potency, µM (highest dose often 46.2 µM), most hits filed as inhibitors; 420,000 tested, 12% active; further: nearly all actives have a fitted effect of over 55% in size
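Cell growth measured by CellTiter-Glo luminescence after a minimum 48 h, 37 C compound exposure with 20 nM CPT in Tdp1-knockout DT40 cells stably expressing hTDP1, seeded 400/well; qHTS titration format.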
TGFb inhibitor – qHTS for Inhibitors of TGF-b | HepG2 CAGA-GFP TGF-b/SMAD3 reporter, GFP fluorescence, 18 h; TGF-beta stimulated, 500 pg/mL final | Potency, µM (series often up to 46.1 µM), hits mostly inhibitors | 410,000 tested, 1.2% active | AID 588855, 2011; further: nearly all actives have a fitted effect of over 65% in size
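Smad-responsive CAGA-GFP expression was quantified in HEPG2 cells exposed to compounds and 500 pg/mL final TGF-beta for 18 h at 37 degrees C; unstimulated wells defined full inhibition.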
HT1080 IDH1KD tx – qHTS for induction of synthetic lethality in tumor cells producing 2HG: qHTS for the HT-1080-IDH1KD cell line. Potency, µM (titrated, usually from 46.1 µM), most hits filed as cytotoxic. 360,000 tested, 2% active. AID 686971, 2013. HT-1080 IDH1 knockdown viability, ATP luminescence, 48 h
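HT-1080-IDH1KD cells (IDH1 knocked down), 750/well in RPMI with 5% FBS, treated with compound 48 h at 37 degrees C. Viability by CellTiter-Glo luminescence, normalised to DMSO and no-cell wells; concentration-response curves classed.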
TDP1 cell noCPT – qHTS for Inhibitors of human tyrosyl-DNA phosphodiesterase 1 (TDP1): qHTS in cells in absence of CPT; DT40 Tdp1-/- hTDP1 cells, no CPT, ATP luminescence, 48 h; Potency, µM (titrated, usually from 46.2 µM), hits mostly inhibitors; 420,000 tested, 15% active; AID 686978, 2013; further: nearly all actives have a fitted effect of over 55% in size
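Seeded 400 DT40-hTDP1 cells/well (vehicle DMSO, no 20 nM CPT); pinned compounds; ≥48 hr at 37 °C; CellTiter-Glo luminescence as viability measure.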
Large screens that a line does not name were inactive; ! = repeats disagree. The call rests on the fitted dose curve; in most records, active means well fitted curve in the direction sought with a large enough effect; inconclusive means small, poorly fitted or top-dose-only effect, or another doubt; inactive means no such curve, though single readings can be large; an effect the other way counts as inactive or inconclusive.

COc1ccc(-c2coc3ccc(OC4OC(COC(C)=O)C(OC(C)=O)C(OC(C)=O)C4OC(C)=O)c(OC(C)=O)c3c2=O)cc1 (stereo not drawn)	TDP1 cell CPT inconclusive, TDP1 cell noCPT 8.4µM (no result: HT1080-NT tox, HepG2 viability, TGFb inhibitor, HT1080 IDH1KD tx)
O=C(Nc1ccccc1Br)N1CCN2CCCCC2C1 (stereo not drawn)	none (no result: HT1080-NT tox, HT1080 IDH1KD tx)
CCNc1nc(C)c(CN(C(C)=O)c2ccccc2)nc1C#N	none
COC(=O)C1=C(C)N(c2ccc(C)cc2)/C(=C/c2cccs2)C1=O	TDP1 cell CPT inconclusive, TDP1 cell noCPT 26µM
CN[C@@H]1[C@@H](O[C@H]2O[C@H](CO)[C@@H](N)[C@H](O)[C@H]2O)O[C@H]2C[C@@H](N)[C@@H](O[C@H]3[C@H](O)[C@@H](O)[C@H](N)C[C@@H]3N)O[C@@H]2[C@@H]1O	none (no result: HT1080-NT tox, HepG2 viability, TGFb inhibitor, HT1080 IDH1KD tx)
CN(Cc1ccccc1)C(=O)Cn1c(=O)c2cccn2c2ccc(F)cc21	TDP1 cell CPT 23µM, TDP1 cell noCPT 6.5µM (no result: HT1080-NT tox, HT1080 IDH1KD tx)
Cc1ccc(CN=c2c([N+](=O)[O-])nn(-c3ccc4c(c3)OCCO4)n2O)cc1	TDP1 cell CPT inconclusive, TGFb inhibitor inconclusive, TDP1 cell noCPT 23µM
CC(=O)CCCC(NS(=O)(=O)CCC(Cl)(Cl)Cl)c1ccccc1 (stereo not drawn)	none
O=C(CSCc1ccccc1Br)N/N=C/c1ccc(OCC(=O)N2CCCCC2)cc1	TGFb inhibitor inconclusive, TDP1 cell noCPT 2.9µM
COc1c(Cl)c(=O)oc2ccc(Cl)cc12	none
C#CCNC(=O)C1=C[C@@H](c2ccc(C(F)(F)F)cc2)[C@H](CCCO)[C@@H](OCC)O1	TDP1 cell CPT 23µM, TDP1 cell noCPT inconclusive
CCOC(=O)c1c(C)[nH]c(C(=O)COC(=O)C(C)N2C(=O)C3CCCCC3C2=O)c1C (stereo not drawn)	TDP1 cell CPT inconclusive, TDP1 cell noCPT inconclusive
COc1cccc(C(=O)n2nc(-c3cccnc3)nc2NCc2ccc(F)cc2)c1	TDP1 cell noCPT inconclusive (no result: HT1080-NT tox, HT1080 IDH1KD tx)
CCN(CC)CCN1C(=O)c2cccc3cc(N)cc(c23)C1=O	HT1080-NT tox 32.6µM, TDP1 cell CPT 11.6µM, TGFb inhibitor inconclusive, HT1080 IDH1KD tx 32.6µM, TDP1 cell noCPT 7.31µM
COc1ccc(C2c3cc(OC)c(OC)cc3CC3C(=O)OCC32)cc1OC (stereo not drawn)	none
COc1ccc(C(=O)OCC2CC(c3ccccc3)=NO2)cc1OC (stereo not drawn)	TDP1 cell CPT 23µM, TDP1 cell noCPT inconclusive
Cc1cccc2sc(N(CCCN(C)C)C(=O)c3ccc(S(=O)(=O)N4CCc5ccccc5C4)cc3)nc12	HT1080-NT tox inconclusive, TDP1 cell CPT 4.1µM, HT1080 IDH1KD tx inconclusive, TDP1 cell noCPT 6.5µM
CCCS(=O)(=O)NC(=O)C1(C)CCN(C(=O)c2ccc(C#N)cc2)C1 (stereo not drawn)	none
CC(C)Nc1cc(N2CCCC2)ccc1[N+](=O)[O-]	TDP1 cell CPT inconclusive
COc1ccc(CC(=O)Nc2sc3c(c2C(=O)Nc2ccc(C)cc2)CCCCC3)cc1	TDP1 cell CPT inconclusive, TDP1 cell noCPT 16.4µM (no result: HT1080-NT tox, HT1080 IDH1KD tx)
CC(C)NC(=O)c1cc2cc([N+](=O)[O-])ccc2s1	TDP1 cell CPT inconclusive, TGFb inhibitor inconclusive, TDP1 cell noCPT 15µM
O=C(Oc1ccc2ccccc2c1Cl)N1CCCCCC1	TDP1 cell noCPT inconclusive
Cc1cc(Nc2cccc(C(F)(F)F)c2)nc2ccc(NC(=O)c3cccnc3)cc12	TDP1 cell CPT 4.1µM, TGFb inhibitor inconclusive, TDP1 cell noCPT 2.3µM (no result: HT1080-NT tox, HT1080 IDH1KD tx)
O=C(N/N=C/c1cc(Br)ccc1O)c1cccc(N2CCCC2=O)c1	HT1080-NT tox inconclusive, TDP1 cell CPT 1.6µM, TGFb inhibitor inconclusive, HT1080 IDH1KD tx inconclusive, TDP1 cell noCPT 4.6µM
Cc1ccc(S(=O)(=O)N2C[C@H]3C(=O)C[C@@H](c4ccccc4)N(S(=O)(=O)c4ccc(C)cc4)[C@H]3C[C@H]2c2ccccc2Cl)cc1	none
O=C(NCC(c1ccco1)N1CCN(c2ccc(F)cc2)CC1)c1cccs1 (stereo not drawn)	TDP1 cell CPT inconclusive, TDP1 cell noCPT inconclusive
COc1ccc2nc(Nc3nc(CSc4nnnn4-c4ccccc4)cc(=O)[nH]3)nc(C)c2c1	TDP1 cell CPT inconclusive, TDP1 cell noCPT inconclusive
CC(=O)NCCNc1nc(-c2ccccc2C)nc2ccccc12	none (no result: HT1080-NT tox, HepG2 viability, TGFb inhibitor, HT1080 IDH1KD tx)
Cc1cccn2c(=O)c(/C=C(\C#N)S(=O)(=O)c3ccccc3)c(Oc3ccc(Cl)cc3)nc12	TDP1 cell CPT inconclusive, TDP1 cell noCPT 18µM
Cc1cc(C(=O)N2CCN(c3ncccn3)CC2)nn1C	none
O=S1(=O)CCOC[C@H](c2ccccc2)N1Cc1ccc(Cl)cc1Cl	TDP1 cell CPT inconclusive, TGFb inhibitor inconclusive, TDP1 cell noCPT inconclusive (no result: HT1080-NT tox, HT1080 IDH1KD tx)
Cc1cc2nc(-c3ccc(OCc4ccccc4)cc3)cc(C(F)(F)F)n2n1	none (no result: HT1080-NT tox, HT1080 IDH1KD tx)
CCOc1ccc(CCNC(=O)CS(=O)(=O)Cc2nc(-c3ccccc3F)oc2C)cc1	TDP1 cell CPT inconclusive, TGFb inhibitor inconclusive, TDP1 cell noCPT 11.6µM
Cc1nc(N2CCN(c3ccccn3)CC2)c2c(C)c(C(=O)Nc3ccc(F)cc3Cl)sc2n1	TDP1 cell CPT 23µM, TDP1 cell noCPT 21µM
Cc1c(N=C/C=C2\N(C)c3ccccc3C2(C)C)c(=O)n(-c2ccccc2)n1C	TDP1 cell CPT inconclusive, TDP1 cell noCPT inconclusive
Nc1ccn(CC(=O)NCCc2ccccn2)c(=O)n1	TGFb inhibitor inconclusive
COc1ccc(C(=O)C2CCCN(C(=O)/C=C/c3ccccn3)C2)c(C)c1 (stereo not drawn)	TDP1 cell noCPT inconclusive
Cc1ccc2cc(CN(c3ccccc3)S(=O)(=O)c3ccccc3)c(=O)[nH]c2c1	TDP1 cell noCPT inconclusive
Cc1ccc(CNCc2cn[nH]c2-c2ccc(C)cc2)cc1	TDP1 cell CPT 7.9µM, TDP1 cell noCPT 13µM (no result: HT1080-NT tox, HT1080 IDH1KD tx)
COc1ccc(C(c2nnnn2Cc2ccccc2)N2CCN(C/C=C/c3ccccc3)CC2)cc1 (stereo not drawn)	HT1080-NT tox inconclusive, TDP1 cell CPT inconclusive, TGFb inhibitor inconclusive, HT1080 IDH1KD tx inconclusive, TDP1 cell noCPT 15µM
CCOc1cc(NC(=O)C2CC2)c(OCC)cc1NC(=O)c1ccccn1	TDP1 cell CPT 18µM, TDP1 cell noCPT 18µM
CCOc1ccc(CN2CCN(Cc3cccn3-c3ncccn3)CC2CCO)cc1 (stereo not drawn)	TDP1 cell noCPT inconclusive
CC(C)(C)Cc1c(-c2ccc(C#N)cc2)nc2c(Cl)cc(C(F)(F)F)cn12	HT1080-NT tox inconclusive, TDP1 cell CPT 18µM, TGFb inhibitor inconclusive, HT1080 IDH1KD tx inconclusive, TDP1 cell noCPT inconclusive
OC[C@@H]1CN(Cc2ccc3c(c2)OCO3)C[C@H](n2cnc3c(NC4CCC4)ncnc32)O1	TDP1 cell CPT inconclusive, TDP1 cell noCPT inconclusive
Cc1ccc(CN(Cc2ccco2)c2cnc(S(C)(=O)=O)nc2C(=O)Nc2ccccc2Br)o1	TDP1 cell CPT 9.2µM, TDP1 cell noCPT 8.2µM (no result: HT1080-NT tox, HT1080 IDH1KD tx)
S=C(Nc1ccc(Cl)cc1)c1nc2ccccc2s1	HT1080-NT tox inconclusive, TDP1 cell CPT inconclusive, TDP1 cell noCPT 15µM
